Results on 22 molecules are retold here after PubChem BioAssay (NCATS).

Experiment [1] can be described thus: Stat Signaling Pathway (AID 446).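 Note: ME-180 cervical cancer cells given 40 pM IL-6 alongside compound; SIE-controlled beta-lactamase reporter measured as 460/530 nm FRET emission ratio.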 A digest of the protocol: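 Normalization used AC90 stimulation (300 pM IL-6) and AC90 inhibition (125 nM pan-JAK inhibitor at 40 pM IL-6). The underlying signal is SIE-driven beta-lactamase in ME-180 cells after 5 h IL-6 exposure with compound.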
Experiment [2] deals with Glucocorticoid receptor (Homo sapiens) (UniProt P04150). Description: GR-GFP Redistribution (AID 450;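 active = compounds whose dose series gives a full or clear partial fitted curve of increased nuclear translocation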; note: potency is the fitted concentration of half-maximal effect). Particulars: U2OS GR-GFP nuclear translocation, laser cytometry, 2 h.
Chain of Glucocorticoid receptor (Homo sapiens) (P04150 whole entry, looked up): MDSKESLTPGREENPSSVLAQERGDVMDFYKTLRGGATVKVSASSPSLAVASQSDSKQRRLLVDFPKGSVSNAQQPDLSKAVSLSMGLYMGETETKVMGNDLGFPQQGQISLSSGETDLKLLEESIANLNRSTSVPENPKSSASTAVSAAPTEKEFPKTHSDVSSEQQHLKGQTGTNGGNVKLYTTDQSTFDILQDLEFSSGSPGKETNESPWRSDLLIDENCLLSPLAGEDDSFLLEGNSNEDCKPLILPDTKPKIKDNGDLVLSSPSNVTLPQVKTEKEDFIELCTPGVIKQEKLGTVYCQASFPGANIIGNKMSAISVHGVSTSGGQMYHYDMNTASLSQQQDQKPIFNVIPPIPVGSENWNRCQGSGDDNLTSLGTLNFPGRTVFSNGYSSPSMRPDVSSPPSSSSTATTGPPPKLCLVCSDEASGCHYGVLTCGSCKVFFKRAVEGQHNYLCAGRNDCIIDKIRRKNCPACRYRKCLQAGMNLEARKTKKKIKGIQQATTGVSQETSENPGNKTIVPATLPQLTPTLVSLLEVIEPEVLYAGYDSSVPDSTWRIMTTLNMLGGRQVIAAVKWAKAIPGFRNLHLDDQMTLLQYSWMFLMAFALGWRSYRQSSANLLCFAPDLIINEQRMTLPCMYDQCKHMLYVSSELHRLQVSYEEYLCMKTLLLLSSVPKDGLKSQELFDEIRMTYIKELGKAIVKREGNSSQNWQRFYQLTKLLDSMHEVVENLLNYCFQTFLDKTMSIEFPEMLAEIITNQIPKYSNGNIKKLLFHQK
The target is the same in experiment [3]. Put plainly: GR-EFC Redistribution (AID 451; calls by dose curve; note: potency is the fitted concentration of half-maximal effect). Particulars: CHO-K1 GR-EFC translocation, beta-gal luminescence, 2 h. A digest of the protocol:
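Translocation of GR-ED fusion to nuclear EA restores b-gal, read by luminescence after 1 h room-temperature detection. Engineered CHO-K1 biosensor cells, 1,000/well, exposed 2 h at 37 C to titrations up to 46 uM final.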

In experiment [4] the target is Mitogen-activated protein kinase 10 (Mus musculus) (UniProt Q61831). Put plainly: JNK3 AlphaScreen Assay (AID 530).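 Note: kinase came from lysate of stimulated human HepG2 cells.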 Note: potency is the fitted concentration of half-maximal effect. The gist of the method:
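Kinase buffer: 20 mM Tris-HCl pH 7.6, 10 mM MgCl2, 1 mM DTT, 0.1 mM Na3VO4, 0.01% Tween-20; ATP 10 uM. Substrate biotin-GST-cJun(1-79), enzyme from activated HepG2 lysates. Detection by Ser73 phospho-antibody AlphaScreen.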
(In general: Bead proximity is the source of the signal in Alpha formats.)

Experiment [5] can be described thus: Cell Viability - N2a (AID 540; active = well fitted curve in the direction sought with a large enough effect; an effect the other way counts as inactive or inconclusive; note: nearly all actives have a fitted effect of over 45% in size). A digest of the protocol: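 N2a mouse neuroblastoma, 1500 cells/well, 5 hr settle; compound 40 hr, 37 °C; CellTiter-Glo 20 min RT; luminescence; Hill-fit AC50.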
A short description of experiment [6]: Cell Viability - HUV-EC-C (AID 542; active = well fitted curve in the direction sought with a large enough effect; an effect the other way counts as inactive or inconclusive; note: nearly all actives have a fitted effect of over 35% in size). From the text: NIH Chemical Genomics Center [NCGC]
NIH Molecular Libraries Screening Centers Network [MLSCN]
National Institutes of Environmental Health Sciences [NIEHS]
National Toxicology Program [NTP]
We have developed a 1536-well cell-based assay for quantitative high throughput screening (qHTS) against a number of cell lines to determine in vitro cytotoxicity of small molecules. This particular assay uses the HUV-EC-C cell line which is derived from normal human vascular endothelial cells.
NCGC Assay Protocol Summary:
The CellTiter-Glo luminescent cell viability assay (Promega) is a homogeneous method to measure the number of viable cells in culture. The end point readout of this assay is based on quantitation of intracellular ATP, an indicator of metabolic activity, using the luciferase reaction. […]
Using the CellTiter-Glo luminescent cell viability assay, the amount of cellular ATP was measured in the HUV-EC-C cell line with complete culture medium following compound treatment for 40 hours. […] Library compounds were measured for their ability to cause acute toxicity in the cell line, as reflected by a decrease in intracellular ATP levels, in a concentration-dependent manner. […] AC50 values were determined from concentration-response data modeled with the standard Hill equation. […]
8. Detection; Luminescence; Viewlux plate reader […]

A short description of experiment [7]: Cell Viability - H-4-II-E (AID 543; active = well fitted curve in the direction sought with a large enough effect; an effect the other way counts as inactive or inconclusive; note: nearly all actives have a fitted effect of over 35% in size). The gist of the method: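 qHTS, rat hepatoma H-4-II-E, 1500 cells/well; 40 hr compound exposure, 37 °C; CellTiter-Glo ATP luminescence after 20 min RT; AC50 by standard Hill fit.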
Experiment [8] can be described thus: Cell Viability - SH-SY5Y (AID 544; active = well fitted curve in the direction sought with a large enough effect; an effect the other way counts as inactive or inconclusive; note: nearly all actives have a fitted effect of over 55% in size). The gist of the method: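 SH-SY5Y, 1500 cells/well, 5 hr pre-incubation 37 °C; cpd 40 hr 37 °C; CellTiter-Glo 20 min RT; luminescence (ATP) read. qHTS concentration-response, Hill fit → AC50. Tamoxifen, doxorubicin as positive controls.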
A short description of experiment [9]: Cell Viability - Renal Proximal Tubule (AID 545; active = well fitted curve in the direction sought with a large enough effect; an effect the other way counts as inactive or inconclusive; note: nearly all actives have a fitted effect of over 40% in size). The gist of the method: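 In this qHTS format, normal rat kidney-derived proximal tubule cells in complete culture medium receive compound titrations, then sit 40 hours at 37 °C before luciferase-based ATP quantitation; potency is reported as AC50 from concentration-response curves.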
A short description of experiment [10]: Cell Viability - Mesenchymal (AID 546; active = well fitted curve in the direction sought with a large enough effect; an effect the other way counts as inactive or inconclusive;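 note: cells exposed to compound for 40 hours before reading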). A digest of the protocol:
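CellTiter-Glo luminescence (intracellular ATP, 20 min room temperature) after 40 hr compound exposure at 37 °C of 1000 glomerulus-derived human kidney mesenchymal cells/well; AC50 values obtained by fitting qHTS concentration-response data to the Hill equation.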

The structures appear in SMILES notation. Values joined by “and” are separate entries in the source; they are usually repeats but may differ in a detail not shown here. Equal entries are not always repeated. Unmarked numbers belong to inactive results. Results filed as inconclusive are left out. Active and inactive are the calls of the source. Unless noted, calls come from the whole dose curve; as a rule, active = well fitted curve in either direction with a large enough effect (not every such curve was filed as active); inconclusive = small, poorly fitted or top-dose-only effect, or another doubt; inactive = flat fitted curve, though single readings scatter.

In the case of `CN[C@H]1[C@@H](O[C@@H]2[C@H](O[C@@H]3[C@@H](O)[C@@H](O)[C@@H](N=C(N)N)[C@@H](O)[C@@H]3N=C(N)N)O[C@H](C)[C@@]2(O)C=O)O[C@@H](CO)[C@@H](O)[C@H]1O`, the call in experiment [1] was inactive. In addition, the Potency in [2] and in [3] was > 20.6 µM throughout. Besides, the Potency entry in experiment [4] is “inactive”.

For the molecule `COc1nccc(-c2c(-c3ccc(F)cc3)ncn2C2CCC(O)CC2)n1` (stereo not given), the Potency in experiment [2] and in [3] was > 46 µM throughout.

`O=c1cc(-c2ccc(O)c(O)c2)oc2cc(O)cc(O)c12`: the Potency in [2] is > 20.6 µM and > 46 µM; in experiment [3], > 20.6 µM and > 46 µM; in experiment [4], 6.31 µM (active).

Regarding `Cc1cc2nc3c(=O)[nH]c(=O)nc-3n(CC(O)C(O)C(O)CO)c2cc1C` (stereo not given), the result in experiment [1] was inactive. Further, the Potency was > 20.6 µM in experiment [2]; > 20.6 µM and > 46 µM in experiment [3]. Further, the Potency entry in [4] was “inactive”.

On to `Clc1ccc(COC(Cn2ccnc2)c2ccc(Cl)cc2Cl)c(Cl)c1` (stereo not given), for which the Potency in [3] was > 20.6 µM. The Potency result in [4] was “inactive”.

As for `CN1CCN2c3ncccc3Cc3ccccc3C2C1` (stereo not given), the Potency in [2] and in [3] was > 46 µM each time. Further, the Potency result in experiment [4] was “inactive”.

Take `Cc1cc(NC(=O)Nc2ccc(N(C)C)cc2)c2cc(F)cc(F)c2n1`: the Potency in [2] and in experiment [3] was > 46 µM each time.

With `C=C1c2cccc(O)c2C(O)=C2C(=O)[C@@]3(O)C(O)=C(C(N)=O)C(=O)[C@@H](N(C)C)[C@@H]3[C@@H](O)[C@H]12`, the molecule was called inactive in [1]. The Potency in [2] and in experiment [3] was > 20.6 µM throughout. Besides, the Potency result in experiment [4] is “inactive”.

For the molecule `CCCCC[C@H](O)C=C[C@H]1[C@H](O)CC(=O)[C@H]1CCCCCCC(=O)O`, the Potency in [2] and in [3] was > 46 µM in each case. The Potency entry in [4] was “inactive”.

Take `C[C@@H]1C[C@H]2[C@@H]3CCC4=CC(=O)C=C[C@]4(C)[C@@]3(F)[C@@H](O)C[C@]2(C)[C@@]1(O)C(=O)CO`: the molecule was called inactive in experiment [5], in experiment [6], in experiment [7], in experiment [8], in experiment [9] and in experiment [10].

On to `CCCCC(C=O)NC(=O)C(CC(C)C)NC(=O)OCc1ccccc1` (stereo not given), for which the Potency in experiment [2] and in experiment [3] was > 46 µM throughout. Besides, the Potency entry in experiment [4] is “inactive”.

Take `Cc1ccc(NC(=O)c2cccc(N(C)C)c2)cc1NC(=O)c1ccc(O)cc1`: the Potency in experiment [2] and in experiment [3] was > 46 µM each time. In addition, the Potency entry in [4] was “inactive”.

With `CCC(=C(CC)c1ccc(O)cc1)c1ccc(O)cc1`, the Potency in [2] and in experiment [3] was > 20.6 µM in each case. Also, the Potency result in experiment [4] is “inactive”.

For the molecule `CC(NCCc1ccc(O)cc1)C(O)c1ccc(O)cc1` (stereo not given), in experiment [1], the outcome was inactive. The Potency in experiment [2] was > 20.6 µM.

As to `CN(C)c1ccccc1CN1CCCN(Cc2ccccc2N(C)C)C1c1ccncc1`, the outcome in experiment [1] was inactive. In addition, the results for the Potency in experiment [2] and in experiment [3] were > 46 µM and > 9.22 µM, respectively. Besides, the Potency result in experiment [4] is “inactive”.

In the case of `NS(=O)(=O)c1cc(Cl)c(Cl)c(S(N)(=O)=O)c1`, in experiment [1], the molecule was called inactive. Also, the Potency in experiment [2] and in experiment [3] was > 20.6 µM throughout. The Potency result in [4] is “inactive”.

As for `NC(=O)c1nnn(Cc2cc(Cl)c(C(=O)c3ccc(Cl)cc3)c(Cl)c2)c1N`, the molecule was called inactive in experiment [1]. Further, the figures for the Potency in experiment [2] and in [3] were > 46 µM and > 9.22 µM, respectively. The Potency entry in [4] was “inactive”.

As for `NCC1CCC(C(=O)O)CC1` (stereo not given), the molecule was classed as inactive in [1]. For the same molecule, in experiment [4], the Potency result is “inactive”.

With `CC1C(=O)OC2C(O)C34C5CC(C(C)(C)C)C36C(OC(=O)C6O)OC4(C(=O)O5)C12O` (stereo not given), the Potency in experiment [2] and in experiment [3] was > 46 µM in each case. For the same molecule, the Potency entry in experiment [4] was “inactive”.

For `O=S(=O)(O)c1ccc2cc(N=Nc3cc(S(=O)(=O)O)c4cccnc4c3O)ccc2c1`, the figures for the Potency in experiment [2] and in experiment [3] were > 46 µM and > 9.22 µM, respectively. Besides, in [4], the Potency entry was “inactive”.

In the case of `CN(C)CCN(Cc1ccc(Cl)cc1)c1ccccn1`, the outcome in experiment [1] was inactive. The Potency in [2] and in [3] was > 20.6 µM in each case. Further, in [4], the Potency entry was “inactive”.

For `COc1ccc(CCN(C)CCCOc2ccc(S(=O)(=O)c3[nH]c4ccccc4c3C(C)C)cc2)cc1OC`, the Potency in experiment [2] and in experiment [3] was > 46 µM in each case.
